What is called inhibition is the drop in the measured response relative to a control, in per cent.

About 3,400 (1%) of roughly 340,000 compounds were called active.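 Rule for the calls: active = inhibition above the mean over all tested compounds plus 3 SD (cut at about 4.2% in these data); inactive = the rest.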 This excerpt belongs to a sample that is enriched for actives.

Nuclear receptor subfamily 0 group B member 1 (Homo sapiens), sequence (P51843 207-470 limits assumed): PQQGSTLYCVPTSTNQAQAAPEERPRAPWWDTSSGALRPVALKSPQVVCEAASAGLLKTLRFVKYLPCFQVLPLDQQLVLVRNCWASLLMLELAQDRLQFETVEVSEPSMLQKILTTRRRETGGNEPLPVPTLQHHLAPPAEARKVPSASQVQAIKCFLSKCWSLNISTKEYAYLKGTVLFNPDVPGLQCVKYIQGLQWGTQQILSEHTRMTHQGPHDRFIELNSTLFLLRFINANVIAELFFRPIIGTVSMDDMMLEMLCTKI

The test addresses Nuclear receptor subfamily 0 group B member 1 (Homo sapiens) (UniProt P51843). The experiment in a line: relief of DAX1 transcriptional repression – cell-based, HEK293, Gal4-DAX1, luciferase luminescence, primary screen (AID 504766).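 Note: 0% = DAX1-transfected cells with DMSO and 100% = empty-vector control cells with DMSO; inhibition shows as a rise in luminescence from relieved DAX1 repression.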 To be noted: HEK293 Gal4-DAX1 luciferase reporter, at 6.75 µM, active compounds read high. Background: In a reporter assay the amount or activity of a reporter protein is the signal.
For `COCC1CCCCN1C(=O)c1cc(COc2ccc(C)c(C)c2)on1` (configuration not stated), the inhibition is 2.51% (inactive).

On to `c1c2c(cc3sc(N4CCCCC4)nc13)OCCO2`, for which the inhibition is -5.28% (inactive).

Consider `CCSc1nc2sc3c(c2c(=O)n1-c1ccc(C)cc1)CCN(C)C3`, for which the inhibition was 0.31% (inactive).

For the molecule `COc1ccc(/C=C2\N=C3CCCN3C2=O)cc1`, the inhibition is 4.84% (active).

In the case of `Nc1ccc(C(=O)Nc2ccccc2N)cc1`, the inhibition was 22.7% (active).

`Cc1ccc(S(=O)(=O)N(CCc2ccccc2)c2ccc3c(c2)C2CC3CCN2C(=O)OCc2ccccc2)cc1` (configuration not stated): the inhibition is -0.92% (inactive).

Turning to `Cc1onc(-c2ccccc2)c1-c1nnc(COC(=O)c2ccc(N(C)C)cc2)o1`, the inhibition is -0.6% (inactive).

`COCOCCn1cc(CN2CCS(=O)(=O)N(Cc3ccc(-c4ccccc4)cc3)C(CC(C)C)C2=O)nn1` (configuration not stated): the inhibition was -1.62% (inactive).

Regarding `CN(C)C(CNC(=O)c1cc(Br)c(Br)s1)c1ccco1` (configuration not stated), the inhibition is -0.16% (inactive).

With `C#CCN(C[C@H]1[C@H](OC(=O)NC2CCCC2)[C@H](OC(=O)NC2CCCC2)C[C@H]2C(=O)N(c3ccccc3)C(=O)[C@@H]12)S(=O)(=O)c1ccc(C)cc1`, the inhibition was -0.02% (inactive).

As to `C=CCn1nc(C(=O)OCC)cc1-c1sc(NC(=O)c2ccccc2)nc1C`, the inhibition was -1.54% (inactive).

Take `N#Cc1ccc(C2N=C(c3ccccc3)NO2)cc1` (configuration not stated): the inhibition is 4.58% (active).

Take `O=C(Nc1ccc(Cl)cn1)c1ccccc1-c1ccccc1`: the inhibition was 1.12% (inactive).

Regarding `CCOC(=O)C1=C(C)c2ccccc2OC1(C)C(=O)OCC` (configuration not stated), the inhibition is 0.33% (inactive).

In the case of `O=C(CCCN1C(=O)C(c2ccccc2)Oc2cccnc21)Nc1ccccc1Br` (configuration not stated), the inhibition was 0.05% (inactive).

For the molecule `CC(=O)NC(Cc1c[nH]c2ccccc12)C(=O)NCCc1ccccc1` (configuration not stated), the inhibition was 3.45% (inactive).

With `O=C(Nc1ccc(C2CC2(Cl)Cl)cc1)c1cccc([N+](=O)[O-])c1` (configuration not stated), the inhibition is 4.49% (active).

With `O=C(CN1C(=O)NC2(CCCCCC2)C1=O)NC1CC1`, the inhibition is -0.19% (inactive).

For `COC(=O)C(Cc1c[nH]c2ccccc12)NC(=O)CCNC(=O)c1ccco1` (configuration not stated), the inhibition was 0.93% (inactive).

Take `Cn1c(=O)n(C)c2cc(C(=O)Nc3ccc4c(c3)OCO4)ccc21`: the inhibition was 13.2% (active).

Turning to `COc1ccc(CN2C(=O)C(CC(=O)NC3CCCCC3)CC(C(=O)N3CCOCC3)=C2C)cc1` (configuration not stated), the inhibition was 0.35% (inactive).

With `CCN1CCCC1CNC(=O)c1ccc2c(c1)NC(=O)/C(=C\c1ccccc1F)S2` (configuration not stated), the inhibition is 1.21% (inactive).

For `COc1ccc(CCNC(=O)CSc2nnc3ccc(-c4ccncc4)nn23)cc1`, the inhibition is 2.31% (inactive).

For the molecule `Cc1c(NC(=O)CSCc2ccccc2)cccc1C(=O)O`, the inhibition was 0.3% (inactive).

With `CC1(C)CC(=O)C(C2c3ccccc3S(=O)(=O)c3ccccc32)C(=O)C1`, the inhibition was 5.54% (active).

Turning to `COC(=O)C1NN=C(C(=O)c2ccc(Br)cc2)C1c1cccc(Br)c1` (configuration not stated), the inhibition is 5.4% (active).

Consider `Cc1cc2c(c(=O)n1C)C(C(C)C)C(C#N)=C(N)O2` (configuration not stated), for which the inhibition is -0.55% (inactive).

These data come from PubChem BioAssay AID504766 (The Scripps Research Institute Molecular Screening Center, 2011).
